Test results from PubChem BioAssay (NCI).
“And” between values parts separate entries of the source, which are not always exact repeats. Equal entries are not always repeated. The panel holds about 83,000 compounds, 20% with a hit somewhere; the sample as a whole holds those more often.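 Cell lines were cultured in 96-well plates, exposed to a single compound concentration, and assessed for percent growth 48 hours later.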 The source made the active and inactive calls. How the source made its calls: active means growth percent below 10; inactive means the rest.

Tests used:
Test in all cases: NCI-60 one-dose screen, 48 h (100 = growth as untreated, 0 = no growth, -100 = all killed)
HT29 colon = settings: 10 µM unless noted
SNB-75 CNS = settings: 10 µM unless noted
SNB-19 CNS = settings: 10 µM unless noted
U251 CNS = settings: 10 µM unless noted
PC-3 prostate = settings: 10 µM unless noted
SK-MEL-5 melanoma = settings: 10 µM unless noted
UACC-62 melanoma = tested on: UACC-62 melanoma
LOX IMVI melanoma = settings: 10 µM unless noted
SK-MEL-28 melanoma = settings: 10 µM unless noted
SK-MEL-2 melanoma = settings: 10 µM unless noted
EKVX NSCLC = settings: 10 µM unless noted
SN12C renal = settings: 10 µM unless noted
UO-31 renal = settings: 10 µM unless noted
TK-10 renal = settings: 10 µM unless noted
ACHN renal = settings: 10 µM unless noted
CAKI-1 renal = settings: 10 µM unless noted
A498 renal = settings: 10 µM unless noted
CCRF-CEM leukemia = settings: 10 µM unless noted
MOLT-4 leukemia = settings: 10 µM unless noted
SR leukemia = settings: 10 µM unless noted

Measured: growth

Cc1nn(-c2ccccc2)c2nc(Cl)c(/C=C/C(=O)c3ccccc3)c(-c3ccccc3)c12
inactive: HT29 colon 103% | SNB-75 CNS 89.4% | SNB-19 CNS 98.9% | U251 CNS 104% | PC-3 prostate 101% | SK-MEL-5 melanoma 96.3% | UACC-62 melanoma; 10 µM unless noted 102% | LOX IMVI melanoma 96.1% | SK-MEL-28 melanoma 109% | SK-MEL-2 melanoma 96.4% | EKVX NSCLC 107% | SN12C renal 102% | UO-31 renal 82.4% | TK-10 renal 121% | ACHN renal 104% | CAKI-1 renal 97.8% | A498 renal 112%

Cc1ccc(C(=O)Nc2ccc(Cl)cc2C(=O)NCc2ccccc2)cc1
inactive: HT29 colon 23.3% | SNB-75 CNS 67.3% | SNB-19 CNS 92.8% | U251 CNS 81.5% | PC-3 prostate 76.6% | SK-MEL-5 melanoma 78.4% | UACC-62 melanoma; 10 µM unless noted 70.7% | LOX IMVI melanoma 79.2% | SK-MEL-28 melanoma 83.7% | SK-MEL-2 melanoma 51.7% | EKVX NSCLC 80.3% | SN12C renal 97.7% | UO-31 renal 76.5% | TK-10 renal 105% | ACHN renal 86.4% | CAKI-1 renal 77.7% | A498 renal 79.2% | CCRF-CEM leukemia 73.9% | MOLT-4 leukemia 51.4%

Cn1cc(-c2csc(-c3c[nH]c4ncccc34)n2)c2cc(Br)cnc21
active: SNB-75 CNS -28.8% | U251 CNS 3.32% | SN12C renal 4.21% | TK-10 renal -21.8%
inactive: HT29 colon 50.6% | SNB-19 CNS 50.5% | PC-3 prostate 34.9% | SK-MEL-5 melanoma 35.8% | UACC-62 melanoma; 10 µM unless noted 32.5% | LOX IMVI melanoma 20.5% | SK-MEL-28 melanoma 27.7% | SK-MEL-2 melanoma 78.2% | EKVX NSCLC 24.2% | UO-31 renal 28.8% | ACHN renal 29.6% | CAKI-1 renal 12.5% | A498 renal 71.7% | CCRF-CEM leukemia 68% | MOLT-4 leukemia 76.2%

CCCCCCCC/C=C/CCCCCCCC1=NC(C)(C)CN1CC(C)O (stereo unspecified)
active: HT29 colon -64.8% | U251 CNS -17% | UACC-62 melanoma; 10 µM unless noted 3.95% | LOX IMVI melanoma -99.4% | UO-31 renal -73.9% | CCRF-CEM leukemia -37.9%
inactive: SNB-75 CNS 32% | SNB-19 CNS 72.3% | PC-3 prostate 42% | SK-MEL-5 melanoma 53.3% | SK-MEL-28 melanoma 53.2% | SK-MEL-2 melanoma 33% | EKVX NSCLC 71.2% | SN12C renal 54.9% | TK-10 renal 82.8% | ACHN renal 28% | CAKI-1 renal 62% | A498 renal 76.9%

O=C(CCc1nnc2sc(Cc3ccccc3Cl)nn12)c1nc2ccccc2[nH]1
inactive: HT29 colon 99.4% | SNB-75 CNS 78.7% | SNB-19 CNS 96.2% | U251 CNS 97% | PC-3 prostate 85.5% | SK-MEL-5 melanoma 91.8% | UACC-62 melanoma; 10 µM unless noted 83.9% | LOX IMVI melanoma 87.9% | SK-MEL-28 melanoma 110% | SK-MEL-2 melanoma 93% | EKVX NSCLC 91.7% | SN12C renal 91.8% | UO-31 renal 63% | TK-10 renal 144% | ACHN renal 84.7% | CAKI-1 renal 89% | A498 renal 92.3% | CCRF-CEM leukemia 96.1% | MOLT-4 leukemia 72.9%

Cc1c(C(N)=O)sc2c1c(=O)n(Cc1ccccc1)c1nnc(SCC(=O)Nc3ccc(Cl)cc3)n21
inactive: HT29 colon 37.1% | SNB-19 CNS 58% | U251 CNS 20.2% | PC-3 prostate 38.1% | SK-MEL-5 melanoma 51.8% | UACC-62 melanoma; 10 µM unless noted 57.6% | LOX IMVI melanoma 41.8% | SK-MEL-28 melanoma 17.3% | EKVX NSCLC 50.2% | SN12C renal 50.8% | UO-31 renal 75.5% | ACHN renal 32.7% | CAKI-1 renal 77% | A498 renal 40.1%
active: SNB-75 CNS -52% | SK-MEL-2 melanoma 0.559% | TK-10 renal -22.9%

Cc1nn(-c2ccc(Br)cc2)c2nc3c(nc12)C(=O)C(=O)c1ccccc1-3
inactive: HT29 colon 99.8% | SNB-75 CNS 85.7% | SNB-19 CNS 92.5% | U251 CNS 103% | PC-3 prostate 87.7% | SK-MEL-5 melanoma 89.6% | UACC-62 melanoma; 10 µM unless noted 90.6% | LOX IMVI melanoma 88.1% | SK-MEL-28 melanoma 96.3% | SK-MEL-2 melanoma 102% | EKVX NSCLC 80% | SN12C renal 95.5% | UO-31 renal 63.7% | TK-10 renal 140% | ACHN renal 93.1% | CAKI-1 renal 94.9% | A498 renal 106%

O=C(c1ccccc1)c1ccccc1Cl
inactive: HT29 colon 92.9% | SNB-75 CNS 88.8% | SNB-19 CNS 97.1% | U251 CNS 99% | PC-3 prostate 96.1% | SK-MEL-5 melanoma 105% | UACC-62 melanoma; 10 µM unless noted 99.6% | LOX IMVI melanoma 107% | SK-MEL-28 melanoma 103% | SK-MEL-2 melanoma 100% | EKVX NSCLC 101% | SN12C renal 101% | UO-31 renal 86.7% | TK-10 renal 94.6% | ACHN renal 112% | CAKI-1 renal 109% | A498 renal 86.1% | CCRF-CEM leukemia 86.3% | MOLT-4 leukemia 94.2%

Cc1cc(NC(=O)c2ccc(N)cc2)ccc1N=Nc1ccc2c(O)c(N=Nc3ccc(Cl)c(S(=O)(=O)O)c3)c(S(=O)(=O)O)cc2c1
inactive: HT29 colon 91% | SNB-75 CNS 104% | SNB-19 CNS 105% | U251 CNS 68.7% | PC-3 prostate 92% | SK-MEL-5 melanoma 65.1% | UACC-62 melanoma; 10 µM unless noted 88.5% | LOX IMVI melanoma 72.7% | SK-MEL-28 melanoma 96.4% | SK-MEL-2 melanoma 98.3% | EKVX NSCLC 106% | SN12C renal 102% | UO-31 renal 79.5% | TK-10 renal 73% | ACHN renal 71.5% | CAKI-1 renal 87.1% | A498 renal 88.9% | CCRF-CEM leukemia 55.7% | MOLT-4 leukemia 99.3%

CCN(CC)CCOc1ccccc1-n1c(C)ccc1-c1ccccc1
inactive: HT29 colon 34.5% | SNB-75 CNS 93% | SNB-19 CNS 102% | U251 CNS 85.3% | PC-3 prostate 62.8% | SK-MEL-5 melanoma 90.8% | UACC-62 melanoma; 10 µM unless noted 106% | LOX IMVI melanoma 88.5% | SK-MEL-28 melanoma 119% | SK-MEL-2 melanoma 102% | EKVX NSCLC 83.8% | SN12C renal 91.7% | UO-31 renal 55.2% | TK-10 renal 85.2% | ACHN renal 105% | CAKI-1 renal 85.1% | A498 renal 65.1% | CCRF-CEM leukemia 28.1%
active: MOLT-4 leukemia -35.2% | SR leukemia -29.4%

c1ccc2c(c1)[nH]c1c2cc[n+]2cc3c(cc12)CCCC3
inactive: HT29 colon 18.5% | SNB-75 CNS 77.3% | SNB-19 CNS 35.1% | U251 CNS 16.3% | PC-3 prostate 22.8% | SK-MEL-5 melanoma 18.3% | UACC-62 melanoma; 10 µM 29.6% | LOX IMVI melanoma 19.5% | SK-MEL-28 melanoma 32.7% | SN12C renal 24.5% | UO-31 renal 82.1% | ACHN renal 66.2% | A498 renal 97.3% | SR leukemia 10.6%
active: UACC-62 melanoma; 100 µM -23.2% and -48.3% | SK-MEL-2 melanoma -8.25% | CCRF-CEM leukemia 1.33% | MOLT-4 leukemia 2.41%

COc1cc2cn3c4ccc(O)cc4nc(N)c3c2cc1OC
active: SNB-75 CNS 2.21% | U251 CNS 4.61% | SK-MEL-5 melanoma -54.9% | UACC-62 melanoma; 10 µM unless noted -59.4% | LOX IMVI melanoma -40.5% | UO-31 renal 1.49% | ACHN renal -3.69% | CAKI-1 renal -4.04% | A498 renal -14.4% | MOLT-4 leukemia 8.22%
inactive: HT29 colon 24.3% | SNB-19 CNS 20.5% | PC-3 prostate 35.8% | SK-MEL-28 melanoma 39% | SK-MEL-2 melanoma 21.2% | EKVX NSCLC 48.7% | SN12C renal 18.6% | TK-10 renal 50.4% | CCRF-CEM leukemia 21.1%

C=Cc1nn2c(CCC(=O)c3nc4ccccc4[nH]3)nnc2s1
inactive: HT29 colon 105% | SNB-75 CNS 110% | SNB-19 CNS 107% | U251 CNS 104% | PC-3 prostate 98% | SK-MEL-5 melanoma 98.2% | UACC-62 melanoma; 10 µM unless noted 102% | LOX IMVI melanoma 95% | SK-MEL-28 melanoma 113% | SK-MEL-2 melanoma 97.5% | EKVX NSCLC 106% | SN12C renal 101% | UO-31 renal 76.2% | TK-10 renal 131% | ACHN renal 96.2% | CAKI-1 renal 96.7% | A498 renal 135% | CCRF-CEM leukemia 104% | MOLT-4 leukemia 102%

Cc1nn(-c2ccc(Cl)cc2)c2nc3c(nc12)C(=O)C(=O)c1ccccc1-3
inactive: SNB-19 CNS 62.4% | U251 CNS 77.5% | PC-3 prostate 73.9% | SK-MEL-5 melanoma 43.8% | UACC-62 melanoma; 10 µM unless noted 73.3% | LOX IMVI melanoma 62.6% | SK-MEL-28 melanoma 67.2% | SK-MEL-2 melanoma 99.1% | EKVX NSCLC 64% | SN12C renal 78.7% | UO-31 renal 59.8% | TK-10 renal 144% | ACHN renal 81.2% | CAKI-1 renal 69.8% | A498 renal 59.4%
active: HT29 colon 4.77% | SNB-75 CNS -2.08%

Cc1nn(-c2ccccc2)c2nc3c(nc12)C(=O)CCC3
inactive: HT29 colon 99% | SNB-75 CNS 98.2% | SNB-19 CNS 104% | U251 CNS 102% | PC-3 prostate 90% | SK-MEL-5 melanoma 88.3% | UACC-62 melanoma; 10 µM unless noted 86.3% | LOX IMVI melanoma 90.3% | SK-MEL-28 melanoma 114% | SK-MEL-2 melanoma 90% | EKVX NSCLC 93.8% | SN12C renal 90.1% | UO-31 renal 66.4% | TK-10 renal 104% | ACHN renal 95.5% | CAKI-1 renal 101% | A498 renal 81.7%

Cc1cc2cn3c4cccnc4[nH]c(=O)c3c2cc1C
active: HT29 colon -76.3% | U251 CNS -71.2% | LOX IMVI melanoma -68.5% | CCRF-CEM leukemia 4.5%
inactive: SNB-75 CNS 79.3% | SNB-19 CNS 56.4% | PC-3 prostate 67.7% | SK-MEL-5 melanoma 44.4% | UACC-62 melanoma; 10 µM unless noted 61.2% | SK-MEL-28 melanoma 86.6% | SK-MEL-2 melanoma 58.2% | EKVX NSCLC 76.7% | SN12C renal 22.5% | UO-31 renal 58.9% | TK-10 renal 61.3% | ACHN renal 82.1% | CAKI-1 renal 75.7% | A498 renal 95.8%

O=C1c2nsnc2C(=O)c2c(F)c(F)c(F)c(F)c21
active: HT29 colon -54.8% | SNB-75 CNS -76.4% | SNB-19 CNS -86.8% | U251 CNS -76.3% | PC-3 prostate 7.59% | SK-MEL-5 melanoma -61.1% | UACC-62 melanoma; 10 µM unless noted -86.9% | LOX IMVI melanoma -49.4% | SK-MEL-28 melanoma -92.5% | SK-MEL-2 melanoma -75.4% | EKVX NSCLC -13.9% | SN12C renal -94.8% | UO-31 renal -86.9% | TK-10 renal -98.9% | ACHN renal -97.3% | CAKI-1 renal -75.9% | CCRF-CEM leukemia 6.36% | MOLT-4 leukemia -26.6%
inactive: A498 renal 10.1%
